# Hits are enriched below; roughly 11% of the tested compounds scored in any of these assays.
# G9a inh – inhibitors of human histone lysine methyltransferase G9a; Q96KQ7; G9a H3K9 monomethylation, AlphaScreen, 2 h; Potency, µM (titrated, usually from 102 µM), inactives show top-dose activity, negative = inhibition, most hits filed as inhibitors; actives 8.8% (n = 350,000); AID 504332; note: % is set by controls: 0 for no effect and ±100 for the full control effect; nearly all actives have a fitted effect of over 75% in size
#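 Chemiluminescent proximity detection of H3K9 monomethylation, read after 10 min bead incubation in the dark. Reaction: 20 nM G9a, 500 nM biotin-H3K9 peptide, 20 uM SAM cofactor, 2 h, room temperature, following 15 min enzyme-compound preincubation.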
# L3MBTL1 inh – inhibitors of human L3MBTL1 | AlphaScreen L3MBTL1–H3K9me1 peptide binding | Potency, µM (doses to about 57.1 µM), inactives show at the highest dose activity, negative = inhibition, usual class: inhibitors | actives 0.66% (n = 230,000) | Q9Y468; note: % is set by controls: 0 for no effect and ±100 for the full control effect; nearly all actives have a fitted effect of over 60% in size
#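 First, the protein-peptide complex forms for 30 min at room temperature (L3MBTL1 50 nM, biotinylated H3K9me1 peptide 75 nM). Next, compounds are pin-transferred and incubated 30 min. Finally, AlphaScreen beads are added and read after 30 min.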
# BAZ2B inh – BAZ2B (human) inhibition | actives 4.4% (n = 360,000) | AlphaScreen BAZ2B-H3K14Ac peptide displacement | Potency, µM (doses to about 114 µM), inactives show top-dose activity change, negative = inhibition, most hits filed as inhibitors | Q9UIF8; note: % is set by controls: 0 for no effect and ±100 for the full control effect; nearly all actives have a fitted effect of over 60% in size
#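 AlphaScreen displacement: compounds (up to 110uM) incubated 30 min at room temperature with a preformed 50 nM BAZ2B/50 nM biotinylated H3K14Ac peptide complex in PBS pH 7.4 with Tween-20. Donor and acceptor beads at 10 ug/mL final added, 20 min light-protected before reading.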
# HP1b binding inh – HP1-beta chromodomain-methylated histone interaction inhibition | AlphaScreen HP1-beta / biotin-H3K9me3 peptide binding | Potency, µM (top dose mostly 114 µM), without a hit: at the top dose activity change, negative = inhibition, usual class: inhibitors | actives 0.56% (n = 390,000) | AID 540317; note: nearly all actives have a fitted effect of over 70% in size
#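 AlphaScreen: HP1-beta (50 nM) preformed 30 min with biotin-H3(1-18)K9me3 peptide (50 nM) in PBS pH 7.4, 0.01% Tween-20. Compound added for 30 min at RT, then streptavidin donor/nickel chelate acceptor beads (10 ug/mL) for 30 min.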
# JMJD2A Tudor inh – JMJD2A Tudor domain (human) inhibition; AID 504339; O75164; AlphaScreen JMJD2A-Tudor / H3K4me3 peptide binding; actives 4.4% (n = 390,000); Potency, µM (highest dose often 114 µM), without a hit: top-dose activity change, negative = inhibition, actives largely listed as inhibitors; note: % is set by controls: 0 for no effect and ±100 for the full control effect; nearly all actives have a fitted effect of over 50% in size
# Target sequence (O75164 whole entry, looked up, the tested form may be a part): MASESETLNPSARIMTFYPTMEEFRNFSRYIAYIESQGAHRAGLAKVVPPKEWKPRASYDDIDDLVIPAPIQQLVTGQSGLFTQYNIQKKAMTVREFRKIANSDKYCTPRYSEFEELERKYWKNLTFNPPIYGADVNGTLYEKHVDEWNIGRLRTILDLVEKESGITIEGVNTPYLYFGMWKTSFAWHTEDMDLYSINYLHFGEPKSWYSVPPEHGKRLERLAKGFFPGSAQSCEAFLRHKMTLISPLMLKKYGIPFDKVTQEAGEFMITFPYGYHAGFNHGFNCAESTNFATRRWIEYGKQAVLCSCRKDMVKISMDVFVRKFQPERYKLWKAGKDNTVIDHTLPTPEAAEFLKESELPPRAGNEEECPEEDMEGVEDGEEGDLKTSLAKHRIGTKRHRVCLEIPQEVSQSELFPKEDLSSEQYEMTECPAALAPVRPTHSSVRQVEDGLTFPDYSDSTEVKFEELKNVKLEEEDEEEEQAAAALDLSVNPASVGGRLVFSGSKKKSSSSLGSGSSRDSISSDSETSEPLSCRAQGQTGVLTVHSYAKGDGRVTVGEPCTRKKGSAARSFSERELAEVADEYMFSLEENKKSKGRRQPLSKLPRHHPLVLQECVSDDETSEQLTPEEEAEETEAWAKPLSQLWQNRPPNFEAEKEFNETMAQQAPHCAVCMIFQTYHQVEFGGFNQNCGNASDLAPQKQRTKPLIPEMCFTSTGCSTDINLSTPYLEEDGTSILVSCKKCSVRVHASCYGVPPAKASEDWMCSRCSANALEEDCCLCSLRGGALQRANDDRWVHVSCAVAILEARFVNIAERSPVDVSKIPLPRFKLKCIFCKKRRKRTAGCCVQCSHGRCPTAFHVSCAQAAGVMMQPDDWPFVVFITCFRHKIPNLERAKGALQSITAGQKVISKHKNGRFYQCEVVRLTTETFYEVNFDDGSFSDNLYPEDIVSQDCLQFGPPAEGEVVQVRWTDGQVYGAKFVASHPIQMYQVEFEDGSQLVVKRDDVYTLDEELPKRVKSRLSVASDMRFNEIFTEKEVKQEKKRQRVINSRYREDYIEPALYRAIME
# The depositor's hits bear a star; ? = inconclusive; / = not tested or not shown; ! = a repeat was not active; [ ] = dose if it differs, or a comment. Calls come from the whole dose curve; as a rule, active = well fitted inhibition curve with a large enough effect; inconclusive = small, poorly fitted or top-dose-only effect; inactive = no such curve, though single readings can be large or run the other way. Potency is the fitted concentration of half-maximal effect.
SMILES,G9a inh,L3MBTL1 inh,BAZ2B inh,HP1b binding inh,JMJD2A Tudor inh
CCOC(=O)Cc1nnc(NC(=O)c2ccccc2OCC)s1,-43%[59 µM],-6%,5%,43%,-1%
CC1CCN(CC(=O)Nc2ccc(S(=O)(=O)N3CCCCC3)cc2)CC1,/,12%,7%,24%,-6%
COc1ccc(S(=O)(=O)NCCSCc2ccco2)cc1,-14%[12.7 µM],/,50µM*,0%,-30%
COCCN(CC(=O)NC1CCCCC1)C(=O)/C=C/C(=O)c1ccc(OC)cc1O,/,6%,-2%,-36%,-22%[57.1 µM]
O=C(c1ccccc1)c1ccc(Oc2ccc([N+](=O)[O-])cc2[N+](=O)[O-])cc1,/,/,/,?,7.1µM*
COc1ccc(-n2nc(-c3ccc(C)cc3)c3cnc4cc(F)c(F)cc4c32)cc1,-5%[59 µM],/,/,40%,0%
Cc1cc(C(=O)CSc2nnc(N)s2)c(C)n1C1CC1,50µM*,-11%,-11%,22%,-19%
CC[C@@H]1C(c2cccc(C)c2)=NN(c2ccc(Br)cc2)[C@H]1C(=O)N1CCOC1=O,113%[59 µM],/,/,/,/
O=C(NCc1ccccn1)c1c(Cl)cccc1Cl,-1%,3%,0%,56%,21%
CC1=Nc2cccc3cccc(c23)N1,25µM*,-15%,-5%,?,?
COc1cc([N+](=O)[O-])cc(/C=N/NC(=O)CSc2ccccn2)c1O,/,/,?,25%,79µM*
CCS(=O)(=O)N1CCN(C(C)CCc2ccccc2)CC1 (stereo not drawn),?,7%,?,?,8.9µM*
Cc1ccc2nc(C)cc(C(=O)OCC(=O)c3ccc(Cl)c([N+](=O)[O-])c3)c2c1,/,-5%,?,0%,?
O=C(Cc1ccc(Cl)cc1)Nc1ccc(N2CCCC2)cc1,?,/,-3%,11%,4%
COc1ccc(C(C)=O)c(OC(=O)c2ccco2)c1,45µM*,-3%,?,33%,4%
O=C(NN=C1c2ccccc2-c2ccccc21)c1ccccc1Br,-34%,-13%,-30%,1%,-10%
CNc1ccc(Br)cc(C(=O)/C=C/c2cccc(Cl)c2Cl)c1=O,28µM*,?,?,-21%,45µM*
CC(C)CN1CCC(=O)N(C(CSc2ccc(Br)cc2)Cc2ccccc2)CC1 (stereo not drawn),/,/,/,97%,25%
COc1ccc(/C=N/N2CCN(Cc3ccc(C)cc3)CC2)cc1Br,45µM*,-26%,35µM*,?,50µM*
Cc1ccc(C)c(CNC(=O)C2CCCCN2S(=O)(=O)c2ccc(F)cc2)c1 (stereo not drawn),21%[59 µM],/,-7%,24%,9%
COc1ccccc1CNS(=O)(=O)c1ccc(F)c(C(=O)Nc2cc(Cl)ccc2OC)c1,4%[59 µM],/,2%,38%,-25%
O=C1/C(=C\c2ccccn2)SC(=S)N1c1ccc(S(=O)(=O)Nc2nccs2)cc1,/,/,50µM*,?,18µM*
O=C(CNC(=O)c1ccc(Cl)cc1Cl)Nc1ccc(F)cc1,39%,/,-19%,-12%,-10%
S=c1[nH]nc(-c2ccco2)n1-c1ccccc1Cl,?,-7%,-21%,14%,5µM*
COc1ccc(C2Nc3ccccc3C(=O)N2Cc2cccnc2)cc1COc1ccc(NC(C)=O)cc1 (stereo not drawn),/,/,/,/,56µM*
COc1ccccc1C(O)c1nccn1Cc1ccccc1 (stereo not drawn),/,/,/,25%,-18%
CCC(=O)Nc1ccc(C(=O)NNC(=O)C2CCCCC2)cc1,45µM*,/,-2%,49%,-8%
COc1ccccc1/C=C1\N=C(C(C)(C)C)OC1=O,84%,/,40%,?,50µM*
CNC(=S)NNc1nncc2ccccc12,2.5µM*,0%,-14%,-14%,-22%
Nc1nc(C2C(=O)CCCC2=O)cs1,-2%[12.7 µM],-15%,45µM*,5%,10µM*

# Source: PubChem BioAssay
